# Assay outcomes from PubChem BioAssay.
# Gal4-VP16 FLuc = VP16 counterscreen qHTS for inhibitors of ROR gamma transcriptional activity | Drosophila S2 Gal4-VP16 UAS-luciferase, luminescence, 20 h | Potency, µM (highest dose often 53.6 µM), without a hit: at the top dose activity, negative = inhibition, actives largely listed as inhibitors | 310,000 tested, 3.5% active | AID 2546, 2010;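 further: Gal4-VP16 expression switched on by copper sulfate through the metallothionein promoter; potency means the concentration at half of the fitted maximal effect; on the % scale 0 is the no-effect control and ±100 the full control effect; nearly all actives have a fitted effect of over 50% in size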
# RORgamma inh = qHTS for inhibitors of ROR gamma transcriptional activity; 310,000 tested, 5.4% active; Potency, µM (doses to about 53.6 µM), for the others: at the highest dose activity change, negative = inhibition, usual class: inhibitors; Nuclear receptor ROR-gamma (Mus musculus), P51450; Drosophila S2 Gal4-RORgamma UAS-luciferase reporter, 20 h; further: potency means the concentration at half of the fitted maximal effect; on the % scale 0 is the no-effect control and ±100 the full control effect; nearly all actives have a fitted effect of over 60% in size
# Target sequence (P51450 whole entry, looked up, the tested form may be a part): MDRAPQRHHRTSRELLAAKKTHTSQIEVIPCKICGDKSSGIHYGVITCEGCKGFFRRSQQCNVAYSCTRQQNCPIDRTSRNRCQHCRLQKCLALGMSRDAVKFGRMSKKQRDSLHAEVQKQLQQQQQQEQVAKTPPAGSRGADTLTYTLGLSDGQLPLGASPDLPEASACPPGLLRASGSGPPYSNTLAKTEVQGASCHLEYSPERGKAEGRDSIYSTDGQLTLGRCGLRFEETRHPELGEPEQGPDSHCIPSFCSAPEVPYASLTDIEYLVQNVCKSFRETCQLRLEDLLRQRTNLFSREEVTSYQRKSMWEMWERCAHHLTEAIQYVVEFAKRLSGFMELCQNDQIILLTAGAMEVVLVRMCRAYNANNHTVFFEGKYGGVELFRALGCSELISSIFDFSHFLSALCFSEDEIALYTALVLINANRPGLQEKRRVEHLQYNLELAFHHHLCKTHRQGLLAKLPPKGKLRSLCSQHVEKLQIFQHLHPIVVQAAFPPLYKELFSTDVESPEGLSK
#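 Schneider cells (Drosophila), stable Gal4 DBD–ROR gamma + UAS-luc; 1 hr cmpd preincubation; Cu2+ induction 700 uM final; 20 hr ambient; luminescence.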
# TRPV1 ag = HTS Assay for Compounds that Act as Agonists of the Vanilloid Receptor 1; AID 540275, 2011; 320,000 tested, 0.19% active; Transient receptor potential cation channel subfamily V member 1 (Homo sapiens), Q8NER1; activation, % at 8.33 µM; TRPV1-expressing cells, Fluo-8 calcium influx, agonist mode; in the data active means activation above about 80%; inconclusive means between about 30% and that limit; further: 0% is about no effect
#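 TRPV1-expressing cells were cultured overnight at 35.5C and loaded with Fluo-8 calcium dye for 40 to 90 min at room temperature. After a 10 s baseline, compound was added and calcium influx was read kinetically for 3 min (ex 480/em 520 nm).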
# uPA generation = qHTS for Inhibitors of Cell Surface uPA Generation; cell surface uPA generation assay, qHTS; Potency, µM (series often up to 38.3 µM), inactives show top-dose activity change, negative = inhibition, actives largely listed as inhibitors; 330,000 tested, 0.31% active; AID 540303, 2011; active means well fitted inhibition curve with a large enough effect; inconclusive means small, poorly fitted or top-dose-only effect; inactive means no such curve, though single readings can be large or run the other way; tested in mouse RAW 264.7 cells; further: potency means the concentration at half of the fitted maximal effect; on the % scale 0 is the no-effect control and ±100 the full control effect; nearly all actives have a fitted effect of over 55% in size
# TRPV1 potentiator = HTS Assay for Compounds that Act as Potentiators of the Vanilloid Receptor 1; Transient receptor potential cation channel subfamily V member 1 (Homo sapiens), Q8NER1; TRPV1-expressing cells, Fluo-8 calcium influx, capsaicin EC20 potentiation; potentiation, % at 8.33 µM; 320,000 tested, 0.02% active; AID 540277, 2011; in the data active means potentiation above about 80%; inconclusive means between about 30% and that limit; further: 0% is about no effect
#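 Fluo-8 calcium influx in TRPV1-expressing cells, kinetic read (ex 480/em 520 nm). Compound added and read 3 min for agonist activity, followed by capsaicin at EC20 final and 2 min further read for enhancement.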
# * marks the source's active call; other numbers are inactive results; ? = inconclusive; . = no result shown; ! = not active in a repeat. Only some compounds are listed: those with a hit (about 5.8% of all), similar ones and a draw of the others. Unless noted, the call rests on the fitted dose curve; in most records, active means well fitted curve in the direction sought with a large enough effect; inconclusive means small, poorly fitted or top-dose-only effect, or another doubt; inactive means no such curve, though single readings can be large; an effect the other way counts as inactive or inconclusive.
SMILES,Gal4-VP16 FLuc,RORgamma inh,TRPV1 ag,uPA generation,TRPV1 potentiator
C=CC(=O)OCC,-2.4%,4.1%,.,.,.
CCOP(=S)(OCC)O/N=C(\C#N)c1ccccc1Cl,-2.4%,-14.4%,.,.,.
CCCOc1ccc2[nH]cc(C3=CCNCC3)c2n1,-3.2%,-3.6%,.,.,.
CCOC(=O)CC(SP(=O)(OC)OC)C(=O)OCC (centres undefined),-14.5%,-0.3%,.,.,.
COc1ccc(OC)c(/C=N/OC(=O)Nc2ccc(Cl)cc2)c1,22.5%,-19.2%,2.5,-26.0%,2.6
O=C(O)c1cc(Cl)ccc1Cl,-29.6%,-18.0%,.,.,.
CN1[C@@H]2CC[C@H]1CC(O[C@@H](c1ccccc1)c1ccc(Cl)cc1)C2 (some centres undefined),14.1µM*,12.6µM*,.,.,.
CN(C)c1ccc(P(=S)(N(C)C)N(C)C)cc1,1.7%,?,0.0,.,22.7
Oc1cccc(Cl)c1,7.7%,-2.3%,.,.,.
Cc1ccc(C(=O)n2c(N)nc3ccccc32)cc1,6.31µM*,1.58µM*,?,-17.6%,-17.0
CN(C)C(=S)SC(=S)N(C)C,?,6.31µM*,.,.,.
COC(=O)C12CC3=C[C@H](CC3=O)Cc3ccccc3[C@@H]1CNC2=O (some centres undefined),3.9%,-25.7%,.,.,.
CN(CC(=O)O)C(=O)[C@H](Cc1ccccc1)NC(=O)[C@@H](CCCN=C(N)N)NC(=O)[C@@H](N)Cc1ccc(O)cc1,-6.0%,23.0%,.,.,.
CCN1C[C@]2(C)CC[C@H](OC)[C@@]34[C@H]1C1(OCO[C@@]15C[C@H](OC)C1C[C@]3(O)C5[C@H]1OC)[C@@H](O)[C@H]24,-4.6%,7.1%,.,.,.
CN1C2CCC1CC(OC(=O)c1ccc(Cl)cc1)C2 (centres undefined),-5.1%,-3.6%,-0.1,9.9%,0.6
CC(C)(C)NS(=O)(=O)c1ccc(OCC(=O)N2CCN(Cc3ccccc3)CC2)cc1,?,-38.8%,2.4,-8.7%,-5.9
CCC(C)n1c(O)c(/C=N/Nc2ccccc2)c(=O)[nH]c1=S (centres undefined),6.31µM*,14.1µM*,3.2,3.1%,-21.5
CC(=O)O[C@@H]1[C@@H](O)C2OC3C=C(C)C(=O)[C@@H](O)[C@]3(CO)C1(C)C21CO1 (some centres undefined),0.112µM*,0.631µM*,.,.,.
CCOC(=O)C(SP(=S)(OC)OC)c1ccccc1 (centres undefined),?,12.6µM*,.,.,.
C=C1C(=O)O[C@@H]2C[C@@H](C)[C@H]3C=CC(=O)[C@]3(O)C[C@@H]12,?,7.08µM*,1.2,?,16.7
CCC(C)n1c(O)c(C=NCCc2ccccc2)c(=O)[nH]c1=S (centres undefined),?,10µM*,18.8,-2.6%,-16.3
C=C(C)[C@@H]1CC[C@]2(C(=O)O)CC[C@]3(C)C(CCC4[C@@]5(C)CC[C@H](O)C(C)(C)C5CC[C@]43C)C12 (some centres undefined),-5.6%,3.16µM*,0.6,14.8%,7.2
CCCCCCCC/C=C\CCCCCCCC(=O)OC[C@@H](COP(O)(O)=S)OC,-3.6%,1.1%,.,.,.
COc1ccc(O)c(/C=N/NC(=S)Nc2cccnc2)c1,-23.1%,6.31µM*,4.4,11.2µM*,-4.0
CN(C)C(=S)SSC(=S)N(C)C,1µM*!,0.112µM*,4.6,?,-15.0
SMILES,Gal4-VP16 FLuc,RORgamma inh,TRPV1 ag,uPA generation,TRPV1 potentiator
O=C(CCl)c1ccc(Cl)cc1Cl,?,8.91µM*,.,.,.
CN(C)c1ccc(N=O)cc1,5.62µM*,2.24µM*,.,.,.
COc1cc(C2c3cc4c(cc3C(OC(C)=O)[C@H]3COC(=O)C23)OCO4)cc(OC)c1OC (some centres undefined),-8.9%,0.5%,.,.,.
CC(C)NS(=O)(=O)c1ccc(OCC(=O)N2CCN(Cc3ccccc3)CC2)c(Cl)c1,20µM*,?,4.3,-0.1%,?
CCCCC/C=C\C/C=C\C/C=C\CCCCC(=O)NCCc1ccc(O)c(O)c1,-12.6%,-4.9%,.,.,.
O=C(N/N=C/c1cn(-c2ccccc2)nc1-c1cccs1)c1ccc(Cl)cc1,5.01µM*,2.51µM*,10.4,?,-5.5
C=C1C(=O)OC2CC3(C)OC3CCC(C)=CC(OC(C)=O)C12 (centres undefined),.,.,.,-10.8%,.
